G9a block = G9a (human) methyltransferase inhibition; Q96KQ7; G9a H3K9 monomethylation, AlphaScreen, 2 h; Potency, µM (highest dose often 102 µM), inactives show at the highest dose activity, negative = inhibition, usual class: inhibitors; hit rate 8.8% among 350,000; AID 504332; note: % is set by controls: 0 for no effect and ±100 for the full control effect; nearly all actives have a fitted effect of over 75% in size
Target sequence (Q96KQ7 913-1193 limits assumed): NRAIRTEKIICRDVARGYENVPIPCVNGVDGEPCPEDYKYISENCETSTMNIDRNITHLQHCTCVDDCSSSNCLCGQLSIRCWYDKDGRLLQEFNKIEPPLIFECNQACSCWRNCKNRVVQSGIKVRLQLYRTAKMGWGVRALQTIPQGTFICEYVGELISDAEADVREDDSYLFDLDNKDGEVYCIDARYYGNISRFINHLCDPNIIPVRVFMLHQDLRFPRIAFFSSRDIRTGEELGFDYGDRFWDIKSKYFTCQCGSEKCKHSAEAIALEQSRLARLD
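Enzyme 20 nM + cpd, 15 min RT; add b-H3K9 pep 500 nM / SAM 20 uM; 2 h RT; anti-H3K9me1 Ab 0.5 ug/mL + SA donor / anti-rabbit acceptor beads 20 ug/mL each, 10 min; AlphaScreen read.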
HP1b chromo inh = blocks HP1-beta chromodomain binding to methylated histone tails | AlphaScreen HP1-beta / biotin-H3K9me3 peptide binding | Potency, µM (series often up to 114 µM), without a hit: top-dose activity change, negative = inhibition, actives largely listed as inhibitors | hit rate 0.56% among 390,000 | AID 540317; note: nearly all actives have a fitted effect of over 70% in size
Target sequence (P83916 whole entry, looked up): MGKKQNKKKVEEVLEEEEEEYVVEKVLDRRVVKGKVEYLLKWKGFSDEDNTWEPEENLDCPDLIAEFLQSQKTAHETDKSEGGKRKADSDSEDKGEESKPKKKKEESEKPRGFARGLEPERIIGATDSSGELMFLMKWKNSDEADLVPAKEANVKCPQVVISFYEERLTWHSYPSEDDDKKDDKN
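AlphaScreen: HP1-beta (50 nM) preformed 30 min with biotin-H3(1-18)K9me3 peptide (50 nM) in PBS pH 7.4, 0.01% Tween-20. Compound added for 30 min at RT, then streptavidin donor/nickel chelate acceptor beads (10 ug/mL) for 30 min.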
L3MBTL1 inh = L3MBTL1 (human) inhibition | Q9Y468 | Potency, µM (doses to about 57.1 µM), for the others: at the highest dose activity, negative = inhibition, hits mostly inhibitors | AID 485360 | AlphaScreen L3MBTL1–H3K9me1 peptide binding | hit rate 0.66% among 230,000; note: % is set by controls: 0 for no effect and ±100 for the full control effect; nearly all actives have a fitted effect of over 60% in size
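First, the protein-peptide complex forms for 30 min at room temperature (L3MBTL1 50 nM, biotinylated H3K9me1 peptide 75 nM). Next, compounds are pin-transferred and incubated 30 min. Finally, AlphaScreen beads are added and read after 30 min.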
JMJD2A Tudor inh = JMJD2A Tudor domain (human) inhibition | AlphaScreen JMJD2A-Tudor / H3K4me3 peptide binding | Potency, µM (titrated, usually from 114 µM), without a hit: at the top dose activity change, negative = inhibition, most hits filed as inhibitors | hit rate 4.4% among 390,000 | AID 504339; note: % is set by controls: 0 for no effect and ±100 for the full control effect; nearly all actives have a fitted effect of over 50% in size
BAZ2B block = inhibitors of human BAZ2B bromodomain | Q9UIF8 | Potency, µM (top dose mostly 114 µM), without a hit: at the top dose activity change, negative = inhibition, most hits filed as inhibitors | AID 504333 | hit rate 4.4% among 360,000 | AlphaScreen BAZ2B-H3K14Ac peptide displacement; note: % is set by controls: 0 for no effect and ±100 for the full control effect; nearly all actives have a fitted effect of over 60% in size
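In this displacement format the biotinylated H3(5-23) peptide acetylated at Lys14 serves as ligand at 50 nM, with BAZ2B at 50 nM in PBS pH 7.4 containing 0.01% Tween-20. Donor and acceptor beads are 10 ug/mL final.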
Active calls of the source: *; ? = inconclusive; . = not tested or not shown; [ ] = dose if it differs, or a comment. Rows were chosen to be rich in hits. Some 11% of all compounds tested hit in one or more screens of this group. Calls come from the whole dose curve; as a rule, active = well fitted inhibition curve with a large enough effect; inconclusive = small, poorly fitted or top-dose-only effect; inactive = no such curve, though single readings can be large or run the other way. Potency is the fitted concentration of half-maximal effect.

SMILES	G9a block	HP1b chromo inh	L3MBTL1 inh	JMJD2A Tudor inh	BAZ2B block
CC(=O)c1cnc(-c2ccccc2Cl)s1	-6%	27%	15%	-1%	2%
Cc1ccc2[nH]c3c(=O)n(N)c(C)nc3c2c1	-26%	-4%	0%	-8%	-12%
CC1=C(SCCC#N)S/C(=C2\SC(C)=C(SCCC#N)S2)S1	1.3µM*	?	-15%	56µM*	-32%
CC(C)c1ccc(S(=O)(=O)/N=C2/C=CC(=O)c3ccccc32)cc1	11µM*	.	.	.	7.9µM*
Oc1c(C(c2ccc(Cl)cc2)N2CCC3(CC2)OCCO3)sc2nc(-c3ccco3)nn12 (centres undefined)	-48%[59 µM]	35%	.	-3%	-24%
COc1ccc(CCNC(=O)C(=O)NCC2OCCN2S(=O)(=O)c2ccc(OC)c(OC)c2)cc1OC (centres undefined)	0%	17%	2%	-19%	-6%
Cc1ccc(C2N(c3nccs3)C(=O)C3CCCN32)cc1 (centres undefined)	13µM*	14%	2%	20µM*	?
CCOc1ccc(CNC(=O)c2ccc3c(c2)c(C)c(C)n3Cc2ccc(Cl)cc2)cc1	-24%[59 µM]	14%	.	-32%	-26%
CCOC(=O)c1c(NC(=O)CSc2nnc(N)s2)sc(C)c1-c1ccc(C)cc1	40µM*	9%	-8%	?	-11%
COc1ccc(-c2cn3cccnc3n2)cc1NC(=O)c1cc(C)cc(C)c1	6%[59 µM]	7%[57 µM]	.	-19%	-11%
Cc1ccc(C(=O)Nc2ccc(S(=O)(=O)O)c3cc(S(=O)(=O)O)cc(S(=O)(=O)O)c23)cc1NC(=O)c1cccc(NC(=O)Nc2cccc(C(=O)Nc3cc(C(=O)Nc4ccc(S(=O)(=O)O)c5cc(S(=O)(=O)O)cc(S(=O)(=O)O)c45)ccc3C)c2)c1	0.28µM*	.	.	.	.
Cc1nc(COC(=O)c2cc(O)c3ccccc3c2O)cs1	3.2µM*	?	-9%	-8%[11.4 µM]	.
C=CCN1CCN(Cc2cnc(Cl)s2)CC1	7%[12.7 µM]	19%	0%	-6%	-4%
NC(=O)CC(NC(=O)c1ccc(Br)cc1)c1ccc(NC2CCCCCCC2)c([N+](=O)[O-])c1 (centres undefined)	79µM*	-16%	-12%	?	?
COc1cc(C2Nc3cccc4cccc(c34)N2)cc(OC)c1OC(C)=O	13µM*	?	?	?	?
CCOC(=O)N1CCN(CCC(=O)c2ccc(OC)cc2)CC1	10µM*	45%	.	-15%	13%
CN(CCOc1ccccc1Cl)Cc1ccccc1	10µM*	?	2%	22µM*	56µM*
O=C(CNCc1ccccc1Cl)Nc1ccccc1N1CCCCC1	10µM*	?	17%	22µM*	22µM*
O=C(CC1SC2=NCCN2C1=O)Nc1ccc(Cl)cc1 (centres undefined)	-2%[59 µM]	17%	26%[11.4 µM]	-9%	0%
CCOC(=O)c1c[nH]c(=S)n1C	22µM*	-15%	1%	32µM*	-22%
N=c1c2c(ncn1Cc1ccco1)Oc1c(ccc3ccccc13)C2c1ccccc1 (centres undefined)	-1%[2.33 µM]	?	-3%	?	50µM*
COc1ccc(NC(=O)c2ccc(-c3ccc(-c4noc(C)n4)cc3C)cc2)cc1OCCN(C)C	16µM*	.	.	.	.
Cc1c(O)c(=O)c2ccccc2n1C	45µM*	30%	-1%	22µM*	-9%
O=C(CSc1ccc(Cl)cc1)Nc1nnc(-c2ccco2)o1	-38%	47%	17%	?	50µM*
Cc1cc(C(=O)NCc2ccco2)c2ccccc2n1	?	29%	.	-5%	-14%
SMILES	G9a block	HP1b chromo inh	L3MBTL1 inh	JMJD2A Tudor inh	BAZ2B block
COc1ccc(CCNC(=O)CN(C)S(=O)(=O)c2ccc(OC)cc2)cc1	7%	14%	5%	-10%	-1%
COc1cc(/C=C2\C(=O)NN(c3ccccc3)C2=O)ccc1OCC(N)=O	50µM*	.	5%	.	4%
Cc1ccc(C)c(CN2C(=O)c3ccccc3S(=O)(=O)c3ccc(C(=O)N4CCCCC4)cc32)c1	-36%[59 µM]	16%	.	-20%	?
CCc1ccc(C(=O)c2cnc3ccc(OC)cc3c2N2CCN(CC)CC2)cc1	40µM*	19%	-17%	-30%	50µM*
CCCOc1cccc(C(=O)N(Cc2sccc2C)C2CCS(=O)(=O)C2)c1 (centres undefined)	3%[59 µM]	45%	.	-19%	-2%
Cc1noc(NS(=O)(=O)c2ccc(NC(=O)NC(C)(C(F)(F)F)C(F)(F)F)cc2)c1C	5%	26%	.	-19%	-20%
Nc1nc(CN2CCCCCC2)nc(Nc2ccc(F)cc2)n1	10µM*	19%	.	79µM*	7.1µM*
O=C(CC1C(=O)NCCN1CC1CCCCC1)NCc1cc(F)ccc1F (centres undefined)	.	-13%	7%	11µM*	-3%
CCOC(=O)/C(=N/Nc1ccccc1)N1CCCc2ccccc21	?	12%	-35%	-22%	?
COc1ccc(C2Nc3ccccc3C(=O)N2C2CCCC2)cc1COc1ccc(NC(C)=O)cc1 (centres undefined)	.	.	.	50µM*	.
COc1cc(-c2cc(N)n(S(=O)(=O)c3ccccc3)n2)cc(OC)c1OC	4%	9%	.	-32%	5%
CN1CCc2c(sc3c2c(=O)n(-c2ccc(Cl)cc2)c2nncn32)C1	?	74%	0%	-24%	-10%
CCS(=O)(=O)c1oc(-c2ccc(F)cc2)nc1S(=O)(=O)c1ccc(Br)cc1	?	79%	.	-1%	-17%
COc1ccc(C)cc1Nc1n[n+](C)c(-c2c3ccccc3cc3ccccc23)s1	45µM*	48%	-17%	-20%	-17%[57.1 µM]
CCCOc1ccc(N2C(=O)CC(N3CCCC(C(=O)N4CCCC4)C3)C2=O)cc1 (centres undefined)	?	52%	9%	0%	1%
Cc1ccc(Sc2ncccc2O)cc1	.	25%	.	-5%	.
COc1ccc(N2C3=C(CC4=C2CCCC4=O)C(=O)CCC3)cc1	?	-52%	-17%	56µM*	-28%
CC(=O)Nc1sc2c(c1C#N)CCC2	-26%	33%	3%	-5%	-11%
Cc1nc(C(Cl)(Cl)Cl)nc2[nH]ccc(=O)c12	-8%	-10%	-5%	11µM*	-30%
CCN(c1cc(C)cc(C)c1)S(=O)(=O)c1nnc(NC(=O)c2ccccc2C)s1	-25%[59 µM]	21%	.	-15%	-6%
NS(=O)(=O)c1ccc(CNS(=O)(=O)c2ccc(Cl)nc2)cc1	56µM*	35%	5%	-12%	-5%
CC(C)Oc1cccc(C(=O)NC(=S)Nc2ccc(N3CCN(C)CC3)cc2)c1	.	?	-16%	50µM*	40µM*
O=C1c2ccccc2C(=O)N1CCN1CCCCC1	-15%[59 µM]	36%	.	-2%	-12%
COc1cc(C)cc(C(=O)C=Cc2ccccc2)c1O	.	?	.	56µM*	.
COc1ccc(S(=O)(=O)c2cn(C)c3cc(N4CCCC4)c(F)cc3c2=O)cc1	0%[59 µM]	11%	.	-6%	-2%
CCOc1cc2[nH]c(=O)n(CCCCC(=O)N3CCN(c4ccccc4OC)CC3)c(=O)c2cc1OCC	0%[59 µM]	26%	.	-9%	1%
